The panel holds about 79,000 compounds, 15% with a hit somewhere; the sample as a whole holds those more often. Values without a mark were called inactive. Activity calls are given as the source filed them. No stated cut-off is given here; in the data, active means growth inhibition above about 70%; inactive means the rest.

Assay [1] is described as follows: NCI Yeast Anticancer Drug Screen. Data for the rad50 strain (AID 155).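 Further: 0% = growth of vehicle-only cultures of the same strain.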 The conditions noted are these: S. cerevisiae rad50 strain growth inhibition, active compounds read high. The method in brief: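 Inhibition values express reduced yeast growth in compound-treated cultures relative to vehicle-treated controls.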
The nature of assay [2]: NCI Yeast Anticancer Drug Screen. Data for the mec2-1 strain (AID 157). The conditions noted are these: S. cerevisiae mec2-1 strain, active compounds read high. The method in brief: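 mec2-1 yeast strain, carrying an alteration in DNA damage repair or cell cycle control, was exposed to compounds; growth inhibition was measured relative to vehicle-treated controls.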
The nature of assay [3]: NCI Yeast Anticancer Drug Screen. Data for the sgs1 mgt1 strain (AID 161).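 Further: 0% = growth of cultures given vehicle only.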 The conditions noted are these: S. cerevisiae sgs1 mgt1 strain, active compounds read high. In outline: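 Yeast cells carrying a defined DNA-repair defect were exposed to test compounds. Growth inhibition was measured relative to vehicle-treated controls.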
Assay [4] is described as follows: NCI Yeast Anticancer Drug Screen. Data for the cln2 rad14 strain (AID 165).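 Further: 0% = growth equal to vehicle treated cultures.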 As to conditions: S. cerevisiae cln2 rad14 strain, active compounds read high. In outline: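 Yeast carrying cln2 and rad14 alterations (cell cycle control and DNA damage repair) were exposed to compounds. Growth inhibition was measured against vehicle-treated controls.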
Assay [5] in a line: NCI Yeast Anticancer Drug Screen. Data for the bub3 strain (AID 167). As to conditions: S. cerevisiae bub3 mutant strain, active compounds read high. In outline: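 Steps: expose the mutant yeast strain to compound; grow alongside vehicle-treated cultures; measure growth; express inhibition against the vehicle cultures.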
Assay [6] in a line: NCI Yeast Anticancer Drug Screen. Data for the mlh1 rad18 strain (AID 175). As to conditions: S. cerevisiae mlh1 rad18 strain growth inhibition, active compounds read high. In outline: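 Growth inhibition of the yeast strain was measured after compound exposure and expressed relative to vehicle-treated controls. The strain carries defined defects in DNA damage repair.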
Setting [7] is: at 5.0 µM (retest, dose inferred, filed as 0.5).
Setting [8] is: at 50.0 µM (retest, dose inferred, filed as 5.0).

On to `CO/N=C/c1ccc([N+](=O)[O-])s1`, for which the growth inhibition in assay [1] (setting [7]) is -147%; in assay [1] (setting [8]), 95% (active); in assay [1] (at 50.0 µM), 65.7%; in assay [2] (setting [7]), -44%; in assay [2] (setting [8]), 80% (active); in assay [2] (at 50.0 µM) it was 16.6%. Besides, the growth inhibition in assay [3] (setting [7]) is -51%; in assay [3] (setting [8]), 71% (active); in assay [3] (at 50.0 µM) it was 33.8%; in assay [4] (setting [7]), -63%; in assay [4] (setting [8]), 48%; in assay [4] (at 50.0 µM) it was 7.5%. Also, the growth inhibition is -61% in assay [5] (setting [7]); 76% (active) in assay [5] (setting [8]); 29.7% in assay [5] (at 50.0 µM); -108% in assay [6] (setting [7]); 94% (active) in assay [6] (setting [8]); 75.5% (active) in assay [6] (at 50.0 µM).

As for `O=[N+]([O-])c1ccccc1Oc1ccc([N+](=O)[O-])c(C(F)(F)F)c1`, the growth inhibition in assay [1] (setting [7]) was -4%; in assay [1] (setting [8]), 83% (active); in assay [1] (at 50.0 µM) it was 80.1% (active); in assay [2] (setting [7]) it was -2%; in assay [2] (setting [8]), 74% (active); in assay [2] (at 50.0 µM) it was 82.7% (active). Moreover, the growth inhibition in assay [3] (setting [7]) is 0%; in assay [3] (setting [8]), -24%; in assay [3] (at 50.0 µM) it was 92.5% (active); in assay [4] (setting [7]), -8%; in assay [4] (setting [8]), 45%; in assay [4] (at 50.0 µM), 45.9%. Further, the growth inhibition in assay [5] (setting [7]) is 2%; in assay [5] (setting [8]) it was 92% (active); in assay [5] (at 50.0 µM), 95.3% (active); in assay [6] (setting [7]), -1%; in assay [6] (setting [8]), 90% (active); in assay [6] (at 50.0 µM), 92.7% (active).

For the molecule `COC(C(=O)O)c1ccccc1` (stereo not given), the growth inhibition in assay [1] (setting [7]) is -1%; in assay [1] (setting [8]) it was 9%; in assay [1] (at 50.0 µM), 75% (active); in assay [2] (setting [7]) it was -1%; in assay [2] (setting [8]), -3%; in assay [2] (at 50.0 µM), 8.9%. Also, the growth inhibition is -2% in assay [3] (setting [7]); -2% in assay [3] (setting [8]); 74.8% (active) in assay [3] (at 50.0 µM); 1% in assay [4] (setting [7]); -5% in assay [4] (setting [8]); -1.95% in assay [4] (at 50.0 µM). Further, the growth inhibition in assay [5] (setting [7]) is -2%; in assay [5] (setting [8]), 1%; in assay [5] (at 50.0 µM), 47.1%; in assay [6] (setting [7]), -3%; in assay [6] (setting [8]), 0%; in assay [6] (at 50.0 µM), 79.5% (active).

Regarding `CC(C)N1C(=O)C=CC1=O`, the growth inhibition in assay [1] (setting [7]) is 6%; in assay [1] (setting [8]), 67%; in assay [1] (at 50.0 µM) it was 93.7% (active); in assay [2] (setting [7]) it was 7%; in assay [2] (setting [8]), 60%; in assay [2] (at 50.0 µM), 98.8% (active). Further, the growth inhibition was 7% in assay [3] (setting [7]); 53% in assay [3] (setting [8]); 52.1% in assay [3] (at 50.0 µM); 2% in assay [4] (setting [7]); 57% in assay [4] (setting [8]); 57% in assay [4] (at 50.0 µM). Besides, the growth inhibition in assay [5] (setting [7]) is 1%; in assay [5] (setting [8]), 75% (active); in assay [5] (at 50.0 µM), 46.6%; in assay [6] (setting [7]) it was 3%; in assay [6] (setting [8]), 60%; in assay [6] (at 50.0 µM), 54%.

With `COC(=O)/C(=N\NC(=O)c1ccccc1O)C(C#N)c1ccc(Cl)cc1` (stereo not given), the growth inhibition in assay [1] (setting [7]) was -4%; in assay [1] (setting [8]), 44%; in assay [1] (at 50.0 µM), 62.1%; in assay [2] (setting [7]), -1%; in assay [2] (setting [8]), 65%; in assay [2] (at 50.0 µM), 54.8%. The growth inhibition is 13% in assay [3] (setting [7]); 73% (active) in assay [3] (setting [8]); 68% in assay [3] (at 50.0 µM); -7% in assay [4] (setting [7]); 42% in assay [4] (setting [8]); 43.4% in assay [4] (at 50.0 µM). For the same molecule, the growth inhibition in assay [5] (setting [7]) was -3%; in assay [5] (setting [8]), 79% (active); in assay [5] (at 50.0 µM) it was 71.8% (active); in assay [6] (setting [7]), 0%; in assay [6] (setting [8]), 60%; in assay [6] (at 50.0 µM), 70.6% (active).

As for `Nc1nnc2nc(CC(=O)c3ccc([N+](=O)[O-])cc3)c(CC(=O)c3ccc([N+](=O)[O-])cc3)nn12`, the growth inhibition in assay [1] (setting [7]) was 6%; in assay [1] (setting [8]), -3%; in assay [1] (at 50.0 µM), 3.7%; in assay [2] (setting [7]), 15%; in assay [2] (setting [8]), 15%; in assay [2] (at 50.0 µM), 19.2%. Also, the growth inhibition in assay [3] (setting [7]) is 6%; in assay [3] (setting [8]), 2%; in assay [3] (at 50.0 µM) it was 11.8%; in assay [4] (setting [7]) it was 4%; in assay [4] (setting [8]), 4%; in assay [4] (at 50.0 µM), 43.1%. Moreover, the growth inhibition was 6% in assay [5] (setting [7]); 1% in assay [5] (setting [8]); 0.8% in assay [5] (at 50.0 µM); 4% in assay [6] (setting [7]); 26% in assay [6] (setting [8]); 3.05% in assay [6] (at 50.0 µM).

Take `O=C(NCCCNCCCCNCCCNC(=O)c1cc(-c2ccccc2)nc2ccccc12)c1cc(-c2ccccc2)nc2ccccc12`: the growth inhibition in assay [1] (setting [7]) is 49%; in assay [1] (setting [8]), 98% (active); in assay [1] (at 50.0 µM), 90.2% (active); in assay [2] (setting [7]) it was 25%; in assay [2] (setting [8]) it was 99% (active); in assay [2] (at 50.0 µM), 93.2% (active). The growth inhibition in assay [3] (setting [7]) was 34%; in assay [3] (setting [8]), 99% (active); in assay [3] (at 50.0 µM) it was 92.8% (active); in assay [4] (setting [7]), 30%; in assay [4] (setting [8]) it was 98% (active); in assay [4] (at 50.0 µM), 91.1% (active). For the same molecule, the growth inhibition in assay [5] (setting [7]) was 33%; in assay [5] (setting [8]) it was 64%; in assay [5] (at 50.0 µM), 92.2% (active); in assay [6] (setting [7]) it was 46%; in assay [6] (setting [8]) it was 99% (active); in assay [6] (at 50.0 µM) it was 90% (active).

`CCCCCCCCCCCCCCCC1C(N)C(=O)N(C)N1C` (stereo not given): the growth inhibition in assay [1] (setting [7]) was -33%; in assay [1] (setting [8]) it was 96% (active); in assay [1] (at 50.0 µM) it was 89.7% (active); in assay [2] (setting [7]), -25%; in assay [2] (setting [8]) it was 97% (active); in assay [2] (at 50.0 µM), 91.2% (active). Besides, the growth inhibition in assay [3] (setting [7]) is -19%; in assay [3] (setting [8]), 95% (active); in assay [3] (at 50.0 µM), 91.7% (active); in assay [4] (setting [7]), -30%; in assay [4] (setting [8]), 94% (active); in assay [4] (at 50.0 µM) it was 88% (active). Besides, the growth inhibition in assay [5] (setting [7]) is -51%; in assay [5] (setting [8]), 95% (active); in assay [5] (at 50.0 µM), 89.5% (active); in assay [6] (setting [7]), -43%; in assay [6] (setting [8]), 95% (active); in assay [6] (at 50.0 µM), 90.4% (active).

Consider `CCOC(=O)CC1(C)C(=O)CCCC1=O`, for which the growth inhibition in assay [1] (setting [7]) is 3%; in assay [1] (setting [8]), -2%; in assay [1] (at 50.0 µM), -3.7%; in assay [2] (setting [7]), -2%; in assay [2] (setting [8]), -2%; in assay [2] (at 50.0 µM) it was 2%. Moreover, the growth inhibition in assay [3] (setting [7]) was 0%; in assay [3] (setting [8]) it was 0%; in assay [3] (at 50.0 µM), 3.65%; in assay [4] (setting [7]) it was 0%; in assay [4] (setting [8]), -2%; in assay [4] (at 50.0 µM), -27.5%. The growth inhibition in assay [5] (setting [7]) was -5%; in assay [5] (setting [8]), -2%; in assay [5] (at 50.0 µM) it was -6.7%; in assay [6] (setting [7]), -3%; in assay [6] (setting [8]), -156%; in assay [6] (at 50.0 µM), -1%.

In the case of `O=C1OC(=O)C2C(c3ccccc3)=C(c3ccccc3)C(c3ccccc3)=C(c3ccccc3)C12` (stereo not given), the growth inhibition in assay [1] (setting [7]) was 37%; in assay [1] (setting [8]), 77% (active); in assay [1] (at 50.0 µM), 61%; in assay [2] (setting [7]) it was 35%; in assay [2] (setting [8]), 72% (active); in assay [2] (at 50.0 µM) it was 50%. Further, the growth inhibition was 33% in assay [3] (setting [7]); 62% in assay [3] (setting [8]); 54.4% in assay [3] (at 50.0 µM); 32% in assay [4] (setting [7]); 67% in assay [4] (setting [8]); 76.2% (active) in assay [4] (at 50.0 µM). For the same molecule, the growth inhibition in assay [5] (setting [7]) is 29%; in assay [5] (setting [8]) it was 63%; in assay [5] (at 50.0 µM), 56%; in assay [6] (setting [7]), 47%; in assay [6] (setting [8]), 81% (active); in assay [6] (at 50.0 µM), 62%.

The record behind these values is PubChem BioAssay (NCI).
